The text below walks through data of ChEMBL document CHEMBL4513141, “CO-ADD screening of NIH (USA) - Clinical Collection” (2021).

The test system of one test is Staphylococcus aureus. The note with it: Concentration 20 uM; ASSAY_TEST Inhibition of Bacterial Growth; detection method Absorption (OD600); MEDIA CAMHB; plate type 384well; NBS; CORNING #3640; time 18 hr.
Another test deals with Escherichia coli. The note with it: Concentration 20 uM; ASSAY_TEST Inhibition of Bacterial Growth; detection method Absorption (OD600); MEDIA CAMHB; plate type 384well; NBS; CORNING #3640; time 18 hr.

Molecules are shown by their SMILES. Entries with a potency or affinity are not part of this list. Square brackets hold non-standard residues; d marks the D form. Peptide text beside a SMILES is read from it. pGlu = O=C1CC[C@@H](C(=O)O)N1; Thz = O=C(O)[C@@H]1CSCN1

Take `CCc1c(C)[nH]c2c1C(=O)C(CN1CCOCC1)CC2.Cl` (centres undefined) [MOLINDONE HYDROCHLORIDE]: the Inhibition is -5.38% in the test with Staphylococcus aureus and 4.7% in the test with Escherichia coli.
Regarding `CC1CC2C3CCC4=CC(=O)C=CC4(C)[C@@]3(Cl)C(O)CC2(C)C1(O)C(=O)CO` (some centres undefined), the results for the Inhibition in the test with Staphylococcus aureus and with Escherichia coli were 12.42% and 5.77%, respectively.
Regarding `CS(=O)(=O)O.Cc1c(O)cccc1C(=O)N[C@@H](CSc1ccccc1)[C@H](O)CN1C[C@H]2CCCC[C@H]2C[C@H]1C(=O)NC(C)(C)C` [NELFINAVIR MESYLATE], the Inhibition in the test on Staphylococcus aureus stood at 8.63%; in the test on Escherichia coli, 1.35%.
On to `Nc1nc(N)nc(-c2cc(Cl)ccc2Cl)n1.O=C(O)/C=C\C(=O)O` [IRSOGLADINE MALEATE], for which the Inhibition with Staphylococcus aureus is 8.27%; in the test with Escherichia coli, 0.86%.
Turning to `CN1CCN(c2nc3cc(C(F)(F)F)ccc3n3cccc23)CC1.O=C(O)/C=C\C(=O)O.O=C(O)/C=C\C(=O)O`, the Inhibition in the test on Staphylococcus aureus was 3.37%; with Escherichia coli, 4.75%.
The matching figures for `O=C(NCCO[N+](=O)[O-])c1cccnc1` [NICORANDIL]: 13.24% and 8.35%.
In the case of `CC(C)NCC(O)COc1ccc(CCOCC2CC2)cc1.Cl` (centres undefined) [BETAXOLOL HYDROCHLORIDE], the figures for the Inhibition in the test with Staphylococcus aureus and with Escherichia coli were 7.41% and 0.81%, respectively.
With `CCC1=C[C@H]2CN(C1)Cc1c([nH]c3ccccc13)[C@@](C(=O)OC)(c1cc3c(cc1OC)N(C)[C@H]1[C@@](O)(C(=O)OC)[C@H](OC(C)=O)[C@]4(CC)C=CCN5CC[C@]31[C@@H]54)C2.O=C(O)C(O)C(O)C(=O)O.O=C(O)C(O)C(O)C(=O)O`, the results for the Inhibition in the test with Staphylococcus aureus and with Escherichia coli were 13.36% and 2.61%, respectively.
With `COc1cc(C[C@@H](CO)[C@H](CO)Cc2ccc(O)c(OC)c2)ccc1O` [(+)-SECOISOLARICIRESINOL], the Inhibition in the test on Staphylococcus aureus is 14.2%; in the test on Escherichia coli, -3.86%.
In the case of `CC(=O)O[C@H]1C[C@@H]2CC[C@@H]3[C@H](CC[C@@]4(C)[C@H]3C[C@H]([N+]3(C)CCCCC3)[C@@H]4OC(C)=O)[C@@]2(C)C[C@@H]1N1CCCCC1.[Br-]` [VECURONIUM BROMIDE], the figures for the Inhibition in the test on Staphylococcus aureus and in the test with Escherichia coli were -16.09% and 5.67%, respectively.
The matching figures for `COC(=O)C1=C(C)NC(C)=C(C(=O)OCCN(C)Cc2ccccc2)C1c1cccc([N+](=O)[O-])c1.Cl` (centres undefined) [NICARDIPINE HYDROCHLORIDE]: -1.65% and 2.23%.
In the case of `CC(C)(C)NCC(O)c1ccc(O)c(CO)c1.CC(C)(C)NCC(O)c1ccc(O)c(CO)c1.O=S(=O)(O)O` (centres undefined) [ALBUTEROL SULFATE], the Inhibition in the test with Staphylococcus aureus turned out to be 8.55%; in the test on Escherichia coli it was 5.03%.
On to `O=C1CC[C@@H](C(=O)N2CSC[C@H]2C(=O)O)N1` [PIDOTIMOD] ([pGlu]-[Thz]-OH), for which the Inhibition is on record as 9.9% with Staphylococcus aureus and 2.88% with Escherichia coli.
Take `c1ccc2[nH]c(-c3cscn3)nc2c1` [THIABENDAZOLE]: the Inhibition with Staphylococcus aureus was determined as 9.35%; with Escherichia coli it was 1.68%.
The matching figures for `CS(=O)(=O)OCCCCOS(C)(=O)=O` [BUSULFAN]: 14.7% and 10.16%.
The matching figures for `Cl.O.OC[C@H]1O[C@@H](n2cnc3c(N[C@H]4CCC[C@@H]4O)ncnc32)[C@@H](O)C1O` (some centres undefined): 7.67% and 1.98%.
On to `O=c1[nH]c(=O)n(C2CCCO2)cc1F` (centres undefined) [TEGAFUR], for which the Inhibition in the test on Staphylococcus aureus came to 17.75%; in the test with Escherichia coli, 8.41%.
Consider `CN(C)CCN(Cc1ccccc1)c1ccccn1.Cl` [TRIPELENNAMINE HYDROCHLORIDE], for which the Inhibition with Staphylococcus aureus was -12.77%; in the test with Escherichia coli it was 7.66%.
The matching figures for `CCS(=O)(=O)CCn1c([N+](=O)[O-])cnc1C` [TINIDAZOLE]: 16.09% and -5.72%.
Consider `NNCCc1ccccc1.O=S(=O)(O)O` [PHENELZINE SULFATE], for which the Inhibition in the test on Staphylococcus aureus is -0.33%; in the test on Escherichia coli, 5.31%.
`CC(C(=O)O)c1cccc(C(=O)c2ccccc2)c1` (centres undefined) [KETOPROFEN]: the results for the Inhibition in the test on Staphylococcus aureus and in the test with Escherichia coli were 6.88% and -2.29%, respectively.
Turning to `COc1ccc(/C=C/C(=O)Nc2ccccc2C(=O)O)cc1OC`, the Inhibition in the test with Staphylococcus aureus is recorded as 8.38%; in the test with Escherichia coli, -3.33%.
The matching figures for `CN(C)CC/C=C1/c2ccccc2COc2ccc(CC(=O)O)cc21.Cl` [OLOPATADINE HYDROCHLORIDE]: -18.81% and 1.13%.
On to `CCc1cccc2c3c([nH]c12)C(CC)(CC(=O)O)OCC3` (centres undefined) [ETODOLAC], for which the figures for the Inhibition in the test with Staphylococcus aureus and with Escherichia coli were 5.09% and -6.35%, respectively.
The matching figures for `C[C@@H]1C[C@H]2[C@@H]3C[C@H](F)C4=CC(=O)C(Cl)=C[C@]4(C)[C@@]3(F)[C@@H](O)C[C@]2(C)[C@@]1(O)C(=O)CO` [HALOMETASONE]: 3% and 4.02%.
With `C[C@]12CCC(=O)C=C1CC[C@@H]1[C@@H]2C(=O)C[C@@]2(C)[C@H]1CC[C@]2(O)C(=O)CO` [CORTISONE], the Inhibition with Staphylococcus aureus is reported as 18.73%; with Escherichia coli, 3.83%.
The matching figures for `Nc1nc(Cl)nc2c1ncn2[C@H]1C[C@H](O)[C@@H](CO)O1` [CLADRIBINE]: 6.87% and 14.09%.
`CCC(CO)NCCNC(CC)CO` (centres undefined): the Inhibition with Staphylococcus aureus is 8.81%; in the test with Escherichia coli it was 2.87%.
For the molecule `O=C1C(c2c(O)[nH]c3ccccc23)=Nc2ccccc21`, the Inhibition in the test with Staphylococcus aureus is 2.27%; in the test on Escherichia coli, -3.28%.
In the case of `C[C@@H]1O[C@@H](OC[C@H]2O[C@@H](Oc3c(-c4ccc(O)c(O)c4)oc4cc(O)cc(O)c4c3=O)[C@H](O)[C@@H](O)[C@@H]2O)[C@H](O)[C@H](O)[C@H]1O` [RUTIN], the Inhibition with Staphylococcus aureus is 17.86%; in the test on Escherichia coli it was 2.05%.
With `CCN1CCC[C@H]1CNC(=O)c1c(O)c(Cl)cc(Cl)c1OC` [RACLOPRIDE], the figures for the Inhibition in the test on Staphylococcus aureus and in the test with Escherichia coli were 2.11% and 10.63%, respectively.
Regarding `NC(CO)(CO)CO.O=C(c1ccccc1)c1ccc2n1CCC2C(=O)O` (centres undefined) [KETOROLAC TROMETHAMINE], the Inhibition in the test with Staphylococcus aureus is listed as 4.45%; with Escherichia coli, -3.99%.
For `COc1ccccc1N1CCN(CC(O)COc2cccc3ccccc23)CC1` (centres undefined) [NAFTOPIDIL], the Inhibition stood at 4.28% in the test with Staphylococcus aureus and 7.29% with Escherichia coli.
Turning to `CN(C)C(=O)Oc1ccc[n+](C)c1.[Br-]` [PYRIDOSTIGMINE BROMIDE], the Inhibition is 10.54% with Staphylococcus aureus and -0.78% with Escherichia coli.
Take `CN(C/C=C/C#CC(C)(C)C)Cc1cccc2ccccc12.Cl` [TERBINAFINE HYDROCHLORIDE]: the Inhibition with Staphylococcus aureus was 10.26%; with Escherichia coli, 3%.
Turning to `CCc1ccc(CCOc2ccc(CC3SC(=O)NC3=O)cc2)nc1.Cl` (centres undefined) [PIOGLITAZONE HYDROCHLORIDE], the Inhibition with Staphylococcus aureus is 3.82%; in the test on Escherichia coli, -0.97%.
For `COC(=O)C1=C(C)NC(C)=C(C(=O)O[C@@H]2CCCN(Cc3ccccc3)C2)[C@@H]1c1cccc([N+](=O)[O-])c1.Cl`, the figures for the Inhibition in the test on Staphylococcus aureus and in the test with Escherichia coli were 8.73% and -0.62%, respectively.
With `CN1CC(=O)N2[C@H](c3ccc4c(c3)OCO4)c3[nH]c4ccccc4c3C[C@@H]2C1=O`, the Inhibition is reported as 6.36% with Staphylococcus aureus and 0.57% with Escherichia coli.
As for `COCCOC(=O)C1=C(C)NC(C)=C(C(=O)OC(C)C)C1c1cccc([N+](=O)[O-])c1` (centres undefined) [NIMODIPINE], the Inhibition worked out at 7.57% in the test on Staphylococcus aureus and 4.2% in the test on Escherichia coli.
Turning to `CCOC(=O)C1(CCCCCCOc2ccc(Cl)cc2)CO1` (stereo not drawn) [rac-ETOMOXIR], the Inhibition in the test with Staphylococcus aureus is reported as 3.7%; in the test with Escherichia coli it was -5.87%.
As for `CC(=O)S[C@@H]1CC2=CC(=O)CC[C@]2(C)[C@H]2CC[C@@]3(C)[C@@H](CC[C@@]34CCC(=O)O4)[C@H]12` [SPIRONOLACTONE], the results for the Inhibition in the test with Staphylococcus aureus and with Escherichia coli were 18.37% and 5.07%, respectively.
Take `Nc1nc(N)c2nc(-c3ccccc3)c(N)nc2n1`: the Inhibition is reported as -4.86% with Staphylococcus aureus and 10.99% with Escherichia coli.
For `O=C(O)COCCN1CCN(C(c2ccccc2)c2ccc(Cl)cc2)CC1` (centres undefined) [CETIRIZINE], the Inhibition in the test with Staphylococcus aureus was 14.64%; in the test on Escherichia coli, -0.91%.
On to `CCCN(CCC)S(=O)(=O)c1ccc(C(=O)O)cc1` [PROBENECID], for which the Inhibition with Staphylococcus aureus is 13.34%; in the test on Escherichia coli, 1.2%.
The matching figures for `CN1C(C(=O)Nc2ccccn2)=C(O)c2ccccc2S1(=O)=O.O`: 15.17% and -5.74%.
The matching figures for `CCC(=O)OCC(=O)[C@@]1(OC(=O)CC)[C@@H](C)C[C@H]2[C@@H]3CCC4=CC(=O)C=C[C@]4(C)[C@@]3(Cl)[C@@H](O)C[C@@]21C` [BECLOMETHASONE DIPROPIONATE]: 4.92% and -8.75%.
The matching figures for `Cl.c1ccc2c(c1)CCCC2C1=NCCN1` (centres undefined) [TETRAHYDROZOLINE HYDROCHLORIDE]: 17.23% and 7.52%.
On to `CN(C)[C@@H]1C(=O)C(C(=O)NCN2CCCC2)=C(O)[C@@]2(O)C(O)=C3C(=O)c4c(O)cccc4[C@@](C)(O)C3CC12` (some centres undefined), for which the Inhibition with Staphylococcus aureus turned out to be 23.2%; in the test with Escherichia coli, 5.47%.
On to `C[C@]12CC[C@@H]3c4ccc(O)cc4CC[C@H]3[C@@H]1CC[C@@H]2O` [ESTRADIOL], for which the values for the Inhibition in the test with Staphylococcus aureus and in the test on Escherichia coli were 2.2% and -0.2%, respectively.
Regarding `C=CCc1ccc(O)c(-c2ccc(O)c(CC=C)c2)c1` [HONOKIOL], the Inhibition turned out to be 11.41% with Staphylococcus aureus and 4.96% in the test with Escherichia coli.
Regarding `COC(=O)C1=C(C)NC(C)=C(C(=O)OC(C)C)C1c1cccc2nonc12` (centres undefined) [ISRADIPINE], the figures for the Inhibition with Staphylococcus aureus and in the test on Escherichia coli were 14.31% and -0.09%, respectively.
On to `Cc1ccc(-c2cc(C(F)(F)F)nn2-c2ccc(S(N)(=O)=O)cc2)cc1` [CELECOXIB], for which the Inhibition is 5.39% in the test with Staphylococcus aureus and 6.38% with Escherichia coli.
In the case of `CN1CCCC(n2nc(Cc3ccc(Cl)cc3)c3ccccc3c2=O)CC1.Cl` (centres undefined) [AZELASTINE HYDROCHLORIDE], the Inhibition in the test on Staphylococcus aureus is -20.95%; in the test with Escherichia coli, 3.65%.
For `CC(=O)O[C@]1(C(C)=O)CC[C@H]2[C@@H]3C[C@H](C)C4=CC(=O)CC[C@]4(C)[C@H]3CC[C@@]21C` [MEDROXYPROGESTERONE ACETATE], the Inhibition came out at 10.39% in the test with Staphylococcus aureus and 2% in the test on Escherichia coli.
Take `Cc1ncc([N+](=O)[O-])n1CCO` [METRONIDAZOLE]: the Inhibition in the test on Staphylococcus aureus is 17.23%; in the test on Escherichia coli it was 2.82%.
For `CCN1CCCC1CNC(=O)c1cc(S(=O)(=O)CC)c(N)cc1OC` (centres undefined) [AMISULPRIDE], the figures for the Inhibition in the test on Staphylococcus aureus and in the test on Escherichia coli were 15.04% and -7.41%, respectively.
The matching figures for `CC[C@H](C)C(=O)O[C@H]1CCC=C2C=C[C@H](C)[C@H](CC[C@@H]3C[C@@H](O)CC(=O)O3)[C@H]21` [MEVASTATIN]: -0.69% and 8.43%.
